In the assay the test system is CAMK1D. As to conditions: concentration: 1 μM, replicates: in singlicate; n = 1.
For `Oc1ccc2ncnc(Nc3ccc(OCc4ccccc4)cc3)c2c1` [GI262866], the “%Inh” value was 4%.
Then `FC(F)(F)c1ccc(-c2cc(-c3c[nH]nc3-c3ccccn3)ccn2)cc1` [GW599550], with 22%; and `CCc1nc(-c2cccc(C)c2)c(-c2ccnc(NC(=O)c3ccccc3)c2)s1`, with 7%.
Next, `CN1c2ccc(-c3ccc(C(=O)NCCO)cc3)cc2-c2[nH]ncc2S1(=O)=O`: 45%.
For the molecule `O=C(c1ccc(-c2cc(-c3c[nH]nc3-c3ccccn3)ccn2)cc1)N1CCCC1` [GW792479], the “%Inh” value amounted to 30%.
Next, `COc1ccc(-c2oc3ncnc(N)c3c2-c2ccc(OC)cc2)cc1` [SB-589132]: 7%; `CCc1nc(-c2cccc(N(C)S(=O)(=O)c3ccccc3)c2)c(-c2ccnc(Nc3ccc(N4CCN(C(C)=O)CC4)nc3)n2)s1` [GSK1645895]: 29%.
Then `Fc1cccc(COc2ccc(Nc3ncnc4cc[nH]c34)cc2Cl)c1`, with 0%.
Then `Cl.c1ccc(Cn2ncc3cc(Nc4ncnc5ccccc45)ccc32)cc1` [GW273749], with 17%; and `COC(=O)c1cccc(NC(=O)NCCNc2ccnc(Nc3ccc(F)cc3)n2)c1` [GSK1379883], with 21%.
As to `Cl.c1ccc(Cn2ccc3cc(Nc4ncnc5ccccc45)ccc32)cc1` [GW275568], the “%Inh” value is recorded as 27%.
Next, `COc1ccc(Nc2nccc(N3CCC(NC(=O)c4cccc(NC(C)=O)c4)C3)n2)cc1` (centres unmarked) [GSK1379732]: 8%; `Nc1nccc2scc(-c3ccc4c(c3)CCN4C(=O)Cc3cc(F)ccc3F)c12` [GSK2587663]: 21%.
Next, `Fc1ccc(Nc2nccc(-c3c(-c4ccc(Cl)cc4)nn4ncccc34)n2)cc1F` [GW829058]: 32%; `CS(=O)(=O)CCNCc1ccc(-c2ccc3ncnc(Nc4ccc(OCc5ccccc5)c(Cl)c4)c3c2)o1.Cl` [GW574783]: 4%; `Cn1ccc2ncnc(Oc3ccc(NC(=O)Nc4cccnc4)c(Cl)c3)c21`: 0%.
Next, `COc1ccc(NC(=O)c2ccc(-c3cc(-c4nnc(C)o4)ccc3C)cc2)cc1` [GW595885]: 8%; `NC(=O)c1sc(-n2cnc3ccccc32)cc1OCc1ccccc1F` [GSK1024306]: 0%; `Fc1ccc(-c2ncn(CCCNCc3ccccc3)c2-c2ccncc2)cc1`: 4%.
In the case of `CCC(CC)(CC)n1cnc2c(N)ncnc21` [SKF-97620], the “%Inh” value was determined as 4%.
Next, `N#Cc1ccc(Oc2ccc(Nc3ncnc4cc[nH]c34)cc2Cl)cc1`: 33%; `O=C(Nc1n[nH]c2nc(-c3ccco3)c(Br)cc12)c1ccc(CN2CCCC2)cc1.O=C(O)[C@H](O)[C@@H](O)C(=O)O` [SB-742352]: 8%; `O=C(NCCCN1CCCC1=O)c1cnc(NCc2cc(Cl)ccc2Cl)nc1NC1CCNCC1`: 6%.
Regarding `O=C(Nc1ccccc1)Nc1ccc(Oc2ccc3nccn3n2)cc1`, the “%Inh” value came to 0%.
Then `CCCc1ccc(S(=O)(=O)NC2CCN(c3ccnc(Nc4ccc(OC)cc4)n3)C2)cc1` (centres unmarked) [GSK1379737], with 11%; and `COC(=O)c1c(-c2ccccc2)c2cc(Cl)ccc2c(=O)n1Cc1ccc(S(C)(=O)=O)cc1`, with 0%; and `CC(C)N1CCC(n2cnc(-c3ccc(F)cc3)c2-c2ccnc(N)n2)CC1` [SB-223132], with 0%.
Then `Nc1n[nH]c2nnc(-c3ccccc3)cc12` [SB-517389], with 28%; and `C[C@H]1CC[C@@H](C(=O)Nc2ccccc2)CN1c1cc(-c2ccc3c(N)n[nH]c3c2)nc(N)n1` [GSK2283293], with 17%.
Then `CN1CCC(n2cnc(-c3ccc(F)cc3)c2-c2ccnc(NC3CCNCC3)n2)CC1` [SB-229482], with 0%; and `Fc1cccc(COc2ccc(Nc3ncnc4sc(-c5ccc[nH]5)cc34)cc2Cl)c1` [GW707818], with 22%.
Regarding `O=C(Nc1ccccc1F)NC1CCN(c2ccnc(Nc3ccc(F)cc3)n2)C1` (centres unmarked) [GSK1379722], the “%Inh” value stood at 0%.
Then `Clc1ccc(-c2cc(-c3c[nH]nc3-c3ccccn3)ccn2)cc1` [GW681251], with 2%; and `COc1cc2ncnc(Nc3ccc(OCc4ccccc4Br)c(Cl)c3)c2cc1OC.Cl` [GI261590], with 0%.
Then `Cl.Cl.c1ccc(-c2cc3ccncc3cc2OC2CCNCC2)cc1` [GSK1122999], with 20%.
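Also: KINOMEscan kinase panel screen.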
